Data on 40 compounds can be found in PubChem BioAssay (NCATS).

Results filed as inconclusive are left out. Entries that show only a call come without a potency. Active and inactive are the calls of the source. Calls follow the shape of the dose curve; as a rule, active = well fitted inhibition curve with a large enough effect; inconclusive = small, poorly fitted or top-dose-only effect; inactive = flat fitted curve, though single readings scatter.

Sequence of Voltage-gated inwardly rectifying potassium channel KCNH2 (Homo sapiens) (Q12809 whole entry, looked up): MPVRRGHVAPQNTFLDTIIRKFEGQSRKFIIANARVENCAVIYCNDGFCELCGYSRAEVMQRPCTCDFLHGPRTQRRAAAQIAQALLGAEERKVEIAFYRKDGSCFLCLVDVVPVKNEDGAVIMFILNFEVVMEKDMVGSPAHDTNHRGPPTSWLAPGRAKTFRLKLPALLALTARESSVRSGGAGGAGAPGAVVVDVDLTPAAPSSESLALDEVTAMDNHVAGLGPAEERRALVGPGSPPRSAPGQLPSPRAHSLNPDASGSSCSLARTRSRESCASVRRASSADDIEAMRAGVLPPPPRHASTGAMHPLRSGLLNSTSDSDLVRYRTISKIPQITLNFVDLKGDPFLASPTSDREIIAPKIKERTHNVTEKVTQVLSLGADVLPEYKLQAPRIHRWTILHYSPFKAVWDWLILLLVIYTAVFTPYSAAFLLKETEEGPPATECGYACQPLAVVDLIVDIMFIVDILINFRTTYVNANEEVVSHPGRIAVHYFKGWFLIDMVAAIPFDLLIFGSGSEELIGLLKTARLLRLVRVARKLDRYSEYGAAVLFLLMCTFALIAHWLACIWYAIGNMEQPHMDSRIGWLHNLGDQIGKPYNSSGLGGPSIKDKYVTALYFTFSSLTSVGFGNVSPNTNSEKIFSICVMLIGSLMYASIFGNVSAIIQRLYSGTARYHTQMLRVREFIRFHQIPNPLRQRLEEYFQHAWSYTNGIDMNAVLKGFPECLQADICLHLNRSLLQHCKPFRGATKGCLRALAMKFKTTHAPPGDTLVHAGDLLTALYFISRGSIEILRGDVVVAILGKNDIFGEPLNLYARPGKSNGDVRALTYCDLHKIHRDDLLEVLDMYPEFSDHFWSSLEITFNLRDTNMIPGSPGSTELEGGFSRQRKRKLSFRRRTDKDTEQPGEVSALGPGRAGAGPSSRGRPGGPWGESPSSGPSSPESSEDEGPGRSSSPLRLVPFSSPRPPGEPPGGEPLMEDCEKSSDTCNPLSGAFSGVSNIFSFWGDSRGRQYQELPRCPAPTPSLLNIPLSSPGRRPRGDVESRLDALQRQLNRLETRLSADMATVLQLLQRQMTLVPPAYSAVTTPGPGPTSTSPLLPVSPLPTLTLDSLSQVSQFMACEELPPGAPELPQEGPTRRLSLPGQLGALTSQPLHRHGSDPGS

This assay addresses Voltage-gated inwardly rectifying potassium channel KCNH2 (Homo sapiens) (UniProt Q12809). Nature of the assay: qHTS Assay for Small Molecule Inhibitors of the Human hERG Channel Activity (AID 588834).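 Also: top concentration of the series differs between compounds; lower thallium flux fluorescence means stronger hERG block; nearly all actives have a fitted effect of over 50% in size.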 As to conditions: U2OS BacMam hERG, FluxOR thallium flux fluorescence; series mostly up to 92.2 µM. The text has this: NIH Chemical Genomics Center [NCGC]
National Institutes of Environmental Health Sciences [NIEHS]
National Toxicology Program [NTP]
We have developed a 1536-well cell-based assay for quantitative high throughput screening (qHTS) to determine in vitro hERG channel blockage as a measure of cardio toxicity with small molecules. This particular assay uses the U2OS cell line which is derived from human osteosarcoma.
NCGC Assay Protocol Summary:
HERG assay (FluxORTM thallium flux assay) was initially developed by Invitrogen/Molecular Probes, and then miniaturized into 1536-well plate in a homogeneous format by NCGC. This assay measures the activity of potassium channel using thallium dye (FluxOR) flux as surrogate measurement for potassium into the cells with a FDSS-7000 kinetic plate reader (Hamamatsu Corp., Hamamatsu City, Japan). The hERG ion channel is transduced into mammalian cells (U2OS) using a baculovirus (Bacmam) construct harboring the hERG K+ ion channel. So far we screened LOPAC1280 library (Sigma), the NTP collection of 1408 compounds, and the NCGC Pharmaceutical Collection (NPC), in which many well defined HERG blockers are present. The rank order potencies of many of these compounds are similar to that of other HERG assays (membrane potential, Rb+ flux, patch clamp, etc). This quick and homogeneous assay is also found to be sensitive, specific, and robust.
Using the FluxORTM thallium flux assay, the activity of potassium channel using thallium dye (FluxOR) flux as surrogate measurement for potassium into the cells was measured in the U2OS cell line transduced with hERG K+ ion channel using a baculovirus (Bacmam) using Opti-MEM medium (Invitrogen) containing 2% fetal calf serum (FCS, HyCone) following loading buffer addition, compound treatment for around 10 minutes and finally adding stimulation buffer. The assay was performed in black clear Kalypsys 1536-well plates. In the screen, Astemizole was used as positive controls. Library compounds were measured for their ability to cause hERG channel blockage in the cell line, as reflected by a decrease in fluorescence intensity, in a concentration-dependent manner. […] AC50 values were determined from concentration-response data modeled with the standard Hill equation.
qHTS protocol for hERG-U2OS cellular assay
[Step] [Parameter] [Value] [Description]
1. Day 1: Replace medium in 70-80% confluent T225 flask with 2.5 mL of hERG-BacMam virus plus 12.5 mL of phosphate buffered saline (PBS) (corresponding roughly to a multiplicity of infection ratio of 100 virus particles/cell)
2. Incubation: 4 hrs @ room Temperature in Dark
3. Reagent; Remove virus; wash once with 25 ml DPBS
4. Reagent; 35 ml culture medium
5. Incubation; 37 °C overnight
6. Day2: Reagent; 3 uL; 2000 U2OS cells/well
7. Time; 4 hr; 37 °C incubation
8. Loading buffer; 1 uL; 0.7X;
9. Incubation: 1hr @ RT in Dark.
12. Time; 10min; 37 °C incubation
13. Read fluorescence Intensity on FDSS for 10 Sec with 1 sec interval
14. Reagent; 1 uL; stimulation buffer
15. Read fluorescence Intensity on FDSS for 2 min with 1 sec interval
16. Detection; Fluorescence Intensity; FDSS
On the technique in general: qHTS replaces the single test concentration by a dilution series.
`CCCOCC(C)O` (stereo not given): the Potency entry was “inactive”.

On to `CC(=O)c1cccc([N+](=O)[O-])c1`, for which the Potency result is “inactive”.

Regarding `OC(CCl)CCl`, the Potency entry is “inactive”.

Turning to `CC1CCC2CC1C2(C)C` (stereo not given), the Potency result was “inactive”.

`CC(C)N(C)C`: the Potency result is “inactive”.

With `C=C(C)C1CC=C(C)C(OC(C)=O)C1` (stereo not given), the Potency entry was “inactive”.

Take `CCOC(=O)OCC`: the Potency entry is “inactive”.

For the compound `Cc1c(C(=O)O)cccc1[N+](=O)[O-]`, the Potency entry is “inactive”.

Turning to `CN(C)CCCCl`, the Potency entry is “inactive”.

`COc1cccc(N)c1`: the Potency result is “inactive”.

For `Cc1ccc(C(C)(C)C)cc1`, the Potency entry was “inactive”.

As for `C[C@@H]1O[C@@H](O[C@@H]2[C@@H](O)[C@H](OCCc3ccc(O)c(O)c3)O[C@H](CO[C@@H]3O[C@H](CO)[C@@H](O)[C@H](O)[C@H]3O)[C@H]2OC(=O)/C=C/c2ccc(O)c(O)c2)[C@H](O)[C@H](O)[C@H]1O`, the Potency result was “inactive”.

Consider `Cc1cc(C(=O)O)ccc1[N+](=O)[O-]`, for which the Potency result was “inactive”.

Take `COc1ccccc1[N+](=O)[O-]`: the Potency entry is “inactive”.

For the compound `Nc1cccc([N+](=O)[O-])c1`, the Potency entry is “inactive”.

Regarding `Cc1ccc(Br)cc1`, the Potency entry was “inactive”.

As to `Cc1cc(C)cc([N+](=O)[O-])c1`, the Potency result was “inactive”.

Consider `CC(=O)Nc1ccc(N)cc1`, for which the Potency result is “inactive”.

Take `O=C(O)CNC(=O)c1ccc(CO)o1`: the Potency entry was “inactive”.

With `CC(C)Nc1ccccc1`, the Potency entry is “inactive”.

With `Nc1nc(-c2ccccc2)cs1`, the Potency result was “inactive”.

As for `FC(F)(F)c1ccccc1Cl`, the Potency result is “inactive”.

Consider `CN(C)c1cccc(O)c1`, for which the Potency result is “inactive”.

As to `O=[N+]([O-])c1ccccc1CCO`, the Potency entry is “inactive”.

In the case of `C=C(C)C(N)=O`, the Potency result is “inactive”.

`CC(O)COC(C)(C)C` (stereo not given): the Potency entry was “inactive”.

As to `c1ccc(Nc2ccccc2)cc1`, the Potency entry was “inactive”.

For `C=C(C)C(=O)OCC(C)C`, the Potency result is “inactive”.

As for `Nc1ccc(Cl)cc1[N+](=O)[O-]`, the Potency result was “inactive”.

Regarding `BrC(Br)C(Br)Br`, the Potency entry is “inactive”.

As to `O=Cc1ccccc1Cl`, the Potency result was “inactive”.

`O=C(O)CN(CC(=O)O)CC(=O)O`: the Potency result was “inactive”.

For `CNC(=O)c1ccccc1`, the Potency result was “inactive”.

For `Cc1ccccc1C(=O)O`, the Potency entry was “inactive”.

As for `C[C@@H]1CC2(OC3C[C@@]4(C)C5=CC[C@H]6C(C)(C)C(O[C@@H]7OC[C@@H](O)[C@H](O)[C@H]7O)CC[C@@]67C[C@@]57CC[C@]4(C)C31)OC(O)C1(C)OC21` (stereo not given in full), the Potency result is “inactive”.

In the case of `CNC(=O)N(c1ccccc1)c1ccccc1`, the Potency entry was “inactive”.

For the compound `CN(C)CCCNCCCN`, the Potency entry was “inactive”.

For the compound `Cc1ccc(Cl)cc1N`, the Potency result was “inactive”.

As for `Cc1ccc2cccnc2c1`, the Potency result was “inactive”.

In the case of `Cc1ccco1`, the Potency result is “inactive”.
